The test system of assay [1] is RAW-Dual. The assay is described as follows: NF-kB SEAP reporter activity, fold change vs agonist alone; higher = enhanced NF-kB activity. The following applies: library stock concentration (final ~1000-fold dilution): 10 mM. An outline of the steps: (§1)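 After 50 nL of library stock was delivered by pin tool to RAW-Dual macrophages (50,000 cells/well, DMEM, 384-well plates), a PRR agonist was added 1 h later and the plates were kept at 37 °C, 5% CO2. Twenty hours later, IRF was read from supernatant by QuantiLuc luminescence and NF-κB by QuantiBlue absorbance at 620 nm. Reporter activity is stated as fold change over agonist-alone wells. Wells with IncuCyte confluency under 70% of agonist controls in both mask sets were counted as cytotoxic.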

The subject of assay [2] is RAW-Dual. The assay is described as follows: NF-kB SEAP reporter activity, fold change vs agonist alone; cytotoxicity flag (confluency mask): not cytotoxic; higher = enhanced NF-kB activity. A digest of the protocol:
as §1

Assay [3] deals with RAW-Dual. The assay is described as follows: NF-kB SEAP reporter activity, fold change vs agonist alone; cytotoxicity flag (confluency mask): cytotoxic (confluency <70% of control); higher = enhanced NF-kB activity. A digest of the protocol:
as §1

Where [4] appears, read: cytotoxicity flag (confluency mask): not cytotoxic, agonist: Imiquimod (TLR7) […].
Where [5] appears, read: cytotoxicity flag (confluency mask): not cytotoxic, agonist: MPLA (TLR4) […].
Where [6] appears, read: agonist: ODN 1826 (TLR9) 0.5 ug/mL.
Where [7] appears, read: agonist: Pam2CSK4 (TLR2/6) 0.1 ug/mL.
The mark [8] stands for this setting: agonist: Pam3CSK4 (TLR2/1) 0.1 ug/mL.

The full ranking holds about 2,900 compounds; the median of “NF-kB SEAP reporter activity, fold change vs agonist alone” is about 0.99, and the highest 2% start at about 2.6. Shown is part of a subset that was picked to be rich in the highest values.

With `C=C1CC23CCC4C(C)(C(=O)O)CCCC4(C)C2CCC1C3` (stereo not drawn), the figures for the “NF-kB SEAP reporter activity” value with RAW-Dual [1] (setting [4]) and with RAW-Dual [1] (setting [5]) were 0.739 and 0.753, respectively.
Take `C=C1CC23CCC4C(C)(C(=O)O)CCCC4(C)C2CCC1C3` (stereo not drawn) (library stock concentration (final ~1000-fold dilution): 10 mM): the “NF-kB SEAP reporter activity” value was 0.821 with RAW-Dual [2] (agonist: LPS (TLR4) 0.1 ug/mL), 0.749 in the assay on RAW-Dual [2] (setting [6]), 0.65 in the assay on RAW-Dual [2] (setting [7]) and 0.646 with RAW-Dual [2] (setting [8]).
As for `COc1ccc(CCCOC(Cn2ccnc2)c2ccc(OC)cc2)cc1.Cl` (stereo not drawn), the results for the “NF-kB SEAP reporter activity” value with RAW-Dual [1] (setting [4]) and in the assay on RAW-Dual [1] (setting [5]) were 0.901 and 1.28, respectively.
Regarding `COc1ccc(CCCOC(Cn2ccnc2)c2ccc(OC)cc2)cc1.Cl` (stereo not drawn) (library stock concentration (final ~1000-fold dilution): 10 mM), the “NF-kB SEAP reporter activity” value in the assay with RAW-Dual [2] (agonist: LPS (TLR4) 0.1 ug/mL) is 0.82; in the assay on RAW-Dual [2] (setting [6]), 0.588; in the assay on RAW-Dual [2] (setting [7]), 0.572; in the assay on RAW-Dual [2] (setting [8]) it was 0.84.
For `Cl.Cn1cc(C(=O)Nc2ccc3c(c2)OCCO3)c2ccccc2c1=O` (library stock concentration (final ~1000-fold dilution): 10 mM), in that order: 2.21, 1.48, 1.09 and 1.29.
On to `Cl.Cn1cc(C(=O)Nc2ccc3c(c2)OCCO3)c2ccccc2c1=O`, for which the “NF-kB SEAP reporter activity” value worked out at 1.2 with RAW-Dual [1] (setting [4]) and 1.41 in the assay on RAW-Dual [1] (setting [5]).
In the case of `CC(C)(C)CC1NC(C(=O)NC2CCC(O)CC2)C(c2cccc(Cl)c2F)C12C(=O)Nc1cc(Cl)ccc12` (stereo not drawn), the “NF-kB SEAP reporter activity” value in the assay with RAW-Dual [1] (cytotoxicity flag (confluency mask): cytotoxic (confluency <70% of control), agonist: Imiquimod (TLR7) […]) amounted to 1.55; with RAW-Dual [1] (cytotoxicity flag (confluency mask): cytotoxic (confluency <70% of control), agonist: MPLA (TLR4) […]), 2.25.
Take `COc1cc(C(=O)O)ccc1NC(=O)C1NC(CC(C)(C)C)C(C#N)(c2ccc(Cl)cc2F)C1c1cccc(Cl)c1F` (stereo not drawn): the “NF-kB SEAP reporter activity” value was 0.74 in the assay on RAW-Dual [1] (setting [4]) and 0.697 with RAW-Dual [1] (setting [5]).
Take `COc1cc(C(=O)O)ccc1NC(=O)C1NC(CC(C)(C)C)C(C#N)(c2ccc(Cl)cc2F)C1c1cccc(Cl)c1F` (stereo not drawn) (library stock concentration (final ~1000-fold dilution): 10 mM): the “NF-kB SEAP reporter activity” value with RAW-Dual [2] (agonist: LPS (TLR4) 0.1 ug/mL) was found to be 0.272; with RAW-Dual [2] (setting [6]), 0.436; in the assay on RAW-Dual [2] (setting [7]) it was 0.145; with RAW-Dual [2] (setting [8]), 0.285.
Turning to `CC(C)(C)CC1NC(C(=O)NC2CCC(O)CC2)C(c2cccc(Cl)c2F)C12C(=O)Nc1cc(Cl)ccc12` (stereo not drawn) (library stock concentration (final ~1000-fold dilution): 10 mM), the “NF-kB SEAP reporter activity” value with RAW-Dual [3] (agonist: LPS (TLR4) 0.1 ug/mL) was found to be 3.05; with RAW-Dual [3] (setting [6]), 2.82; with RAW-Dual [3] (setting [7]) it was 0.884; in the assay on RAW-Dual [3] (setting [8]) it was 1.21.
For the compound `CC(=O)OC1(C(C)=O)CCC2C3C=C(Cl)C4=CC(=O)C5CC5C4(C)C3CCC21C` (stereo not drawn) (library stock concentration (final ~1000-fold dilution): 10 mM), the “NF-kB SEAP reporter activity” value is 1.2 in the assay with RAW-Dual [2] (agonist: LPS (TLR4) 0.1 ug/mL), 1.01 in the assay with RAW-Dual [2] (setting [6]), 0.777 in the assay on RAW-Dual [2] (setting [7]) and 1.08 with RAW-Dual [2] (setting [8]).
As to `CC(=O)OC1(C(C)=O)CCC2C3C=C(Cl)C4=CC(=O)C5CC5C4(C)C3CCC21C` (stereo not drawn), the “NF-kB SEAP reporter activity” value with RAW-Dual [1] (setting [4]) was determined as 1.26; with RAW-Dual [1] (setting [5]), 1.21.
For the compound `CC1CCC2C(C)C(OC(=O)CCC(=O)O)OC3OC4(C)CCC1C32OO4` (stereo not drawn) (library stock concentration (final ~1000-fold dilution): 10 mM), the “NF-kB SEAP reporter activity” value in the assay with RAW-Dual [2] (agonist: LPS (TLR4) 0.1 ug/mL) was found to be 5.12; with RAW-Dual [2] (setting [6]), 1.67; in the assay with RAW-Dual [2] (setting [7]), 1.02; in the assay with RAW-Dual [2] (setting [8]), 1.44.
On to `CC1CCC2C(C)C(OC(=O)CCC(=O)O)OC3OC4(C)CCC1C32OO4` (stereo not drawn), for which the “NF-kB SEAP reporter activity” value stood at 1.84 with RAW-Dual [1] (setting [4]) and 2.5 in the assay on RAW-Dual [1] (setting [5]).
Consider `C[C@H]1[C@@H](O)O[C@@H]2OC3(C)CC[C@H]4[C@H](C)CC[C@@H]1[C@@]24OO3`, for which the “NF-kB SEAP reporter activity” value came out at 1.32 in the assay with RAW-Dual [1] (setting [4]) and 1.97 in the assay on RAW-Dual [1] (setting [5]).
For the compound `C[C@H]1[C@@H](O)O[C@@H]2OC3(C)CC[C@H]4[C@H](C)CC[C@@H]1[C@@]24OO3` (library stock concentration (final ~1000-fold dilution): 10 mM), the “NF-kB SEAP reporter activity” value was 3.41 in the assay on RAW-Dual [2] (agonist: LPS (TLR4) 0.1 ug/mL), 1.13 in the assay on RAW-Dual [2] (setting [6]), 1.1 in the assay with RAW-Dual [2] (setting [7]) and 0.848 in the assay with RAW-Dual [2] (setting [8]).

(Values after the supplement of paper PMC10037445.)
